Laboratory results taken from the supplement of paper PMC10981050.
“And” between values parts separate entries of the source, which are not always exact repeats. Identical values can stand only once. Counter-ions that a name gives are not always drawn.

Key:
Assay in all cases: cell viability relative to vehicle control; higher = less cytotoxic
Conditions in all cases: 10 µM
[1] = test system: K562
In short: (§1)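 Each screen used CRISPR-edited mutant and wild-type clones from four leukaemia lines. Compounds were acoustically dispensed at a single 10 µM dose, and CellTiter-Glo luminescence was read after 48 h with the supernatant first removed. Viability was analysed in Genedata Screener and given as percent of the on-plate vehicle control.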

[2] = test system: MARIMO
In short: as §1

[3] = test system: MOLM14
In short: as §1

[4] = test system: OCI-AML2
In short: as §1

| SMILES | cell viability ([1]; SRSF2 genotype: SRSF2 P95H/wt) | cell viability ([1]; SRSF2 genotype: SRSF2 wt/wt) [%] | cell viability ([2]; SRSF2 genotype: SRSF2 P95H/wt) [%] | cell viability ([2]; SRSF2 genotype: SRSF2 wt/wt) [%] | cell viability ([3]; SRSF2 genotype: SRSF2 P95H/wt) [%] | cell viability ([3]; SRSF2 genotype: SRSF2 wt/wt) [%] | cell viability ([4]; SRSF2 genotype: P95H/wt) [%] | cell viability ([4]; SRSF2 genotype: wt/wt) [%] |
| --- | --- | --- | --- | --- | --- | --- | --- | --- |
| C[C@@H](O)[C@H]1C(=O)N2C(C(=O)OCOC(=O)C(C)(C)C)=C(SC3CN(C4=NCCS4)C3)[C@H](C)[C@H]12 [Tebipenem pivoxil (L-084)] | 99.2% and 99.3% | 90 | 90.5 | 84.3 | 88.7 | 95.2 | 103 | 97.2 |
| Cc1cc(N2CCOCC2)cc2[nH]c(-c3c(NCC(O)c4cccc(Cl)c4)cc[nH]c3=O)nc12 (configuration not stated) | 46.4% and 36.7% | 52.1 | 33.2 | 31 | 5.77 | 9.63 | 7.45 | 18 |
| CCCCc1nc2cc(/C=C/C(=O)NO)ccc2n1CCN(CC)CC [SB939 (Pracinostat)] | 1.57% and 13.7% | 4.32 | 9.81 | 13.9 | 1.19 | 0.63 | 4.26 | 6.25 |
| Cc1cc(Nc2ncc(Cl)c(Nc3ccccc3S(=O)(=O)C(C)C)n2)c(OC(C)C)cc1C1CCNCC1 [Ceritinib (LDK378)] | 0.29% and 0.22% | 0.14 | 0.2 | 0.23 | 0.06 | 0.11 | -0.03 | 0.01 |
| N#CC[C@H](C1CCCC1)n1cc(-c2ncnc3[nH]ccc23)cn1 [S-Ruxolitinib] | 108% and 98.5% | 113 | 101 | 104 | 75.5 | 89.4 | 83.4 | 77.2 |
| CCOC(=O)N1CCC(CN(Cc2ccc(Cl)cc2)Cc2ccc([N+](=O)[O-])s2)C1 (configuration not stated) [Stenabolic (SR9009)] | 56% and 70.8% | 63.4 | 33.5 | 25.5 | 45.6 | 41.9 | 39.1 | 41.4 |
| O=C(N[C@@H](c1ccccc1)[C@@H](O)C(=O)O)c1ccccc1 [N-Benzoyl-(2R,3S)-3-phenylisoserine] | 108% and 99.9% | 103 | 100 | 98.4 | 103 | 102 | 101 | 104 |
| NC1(c2ccc(-c3nc4ccn5c(=O)[nH]nc5c4cc3-c3ccccc3)cc2)CCC1 [MK-2206 dihydrochloride] | 38.7% and 32.2% | 48.4 | 51.4 | 53.3 | 14.7 | 22.9 | 5.42 | 27.8 |
| CC1(C)S[C@@H]2[C@H](NC(=O)[C@H](NC(=O)N3CCN(S(C)(=O)=O)C3=O)c3ccccc3)C(=O)N2[C@H]1C(=O)O [Mezlocillin Sodium] | 100% and 98.1% | 102 | 101 | 112 | 100 | 101 | 97.4 | 112 |
| CC(C)(C)c1[nH]cnc1/C=c1\[nH]c(=O)/c(=C/c2ccccc2)[nH]c1=O [NPI-2358 (Plinabulin)] | 10.3% and 31% | 31.4 | 7.45 | 11 | 1.68 | 1.52 | 2.13 | 5.45 |
| COc1ccc(C=O)c(O)c1 [4-Methoxysalicylaldehyde] | 97.5% and 89.5% | 97.8 | 93.5 | 102 | 99.4 | 95.9 | 97 | 92 |
| Cc1cc(=O)[nH]c(=S)[nH]1 [Methylthiouracil] | 99.3% and 106% | 90.5 | 96.7 | 107 | 99.9 | 103 | 95.5 | 104 |
| COc1cc(-c2coc3cc4c(c(OC)c3c2=O)OCO4)cc(OC)c1OC [Irisflorentin] | 93.9% and 96.7% | 93.6 | 89.8 | 96.8 | 96.8 | 97.9 | 81.6 | 90.9 |
| Cc1c(-c2ccc(O)cc2)n(Cc2ccc(OCCN3CCCCCC3)cc2)c2ccc(O)cc12 [Bazedoxifene HCl] | 1.11% and 0.75% | 0.96 | 17.3 | 27.5 | 0.32 | 0.46 | 0.41 | 0.44 |
| Nc1ncc(-c2ccnc(Nc3ccncc3)n2)c(CC2CC2)n1 | 69% and 73.7% | 74.2 | 69.8 | 66.9 | 44.8 | 43.8 | 43.3 | 45.2 |
| COc1ccc(Cn2c3ncnc4c(ncn4Cc4ccc(OC)cc4)c-3nc2=O)cc1 | 1.11% and 1.3% | 0.98 | 4.49 | 17.2 | 9.44 | 2.32 | 4.12 | 5.63 |
| C[C@@H]1C/C=C/C=C/C=C/C=C/[C@H](O[C@@H]2O[C@H](C)[C@@H](O)[C@H](N)[C@@H]2O)C[C@@H]2O[C@](O)(C[C@@H](O)C[C@H]3O[C@@H]3/C=C/C(=O)O1)C[C@H](O)[C@H]2C(=O)O [Natamycin] | 102% and 105% | 102 | 100 | 105 | 98.5 | 104 | 101 | 110 |
| CCCc1nc(C)c2c(=O)[nH]c(-c3cc(S(=O)(=O)N4CCN(CC)CC4)ccc3OCC)nn12 [Vardenafil Hydrochloride Trihydrate (Vivanza] | 99.1% and 107% | 97.1 | 110 | 108 | 105 | 106 | 135 | 115 |
| COC(=O)N[C@H](C(=O)N1CCC[C@H]1c1nc(-c2ccc3c(c2)O[C@@H](c2ccccc2)n2c-3cc3cc(-c4c[nH]c([C@@H]5CCCN5C(=O)[C@@H](NC(=O)OC)C(C)C)n4)ccc32)c[nH]1)C(C)C [Elbasvir] | 87.7% and 92% | 86.9 | 68.6 | 77.3 | 81.9 | 87.8 | 91 | 88 |
| Cn1c(=O)cc(N2CCC[C@@H](N)C2)n(Cc2cc(F)ccc2C#N)c1=O [Trelagliptin] | 100% and 93.3% | 92.1 | 96.8 | 101 | 98.3 | 99.2 | 100 | 102 |

| SMILES | cell viability ([1]; SRSF2 genotype: SRSF2 P95H/wt) | cell viability ([1]; SRSF2 genotype: SRSF2 wt/wt) [%] | cell viability ([2]; SRSF2 genotype: SRSF2 P95H/wt) [%] | cell viability ([2]; SRSF2 genotype: SRSF2 wt/wt) [%] | cell viability ([3]; SRSF2 genotype: SRSF2 P95H/wt) [%] | cell viability ([3]; SRSF2 genotype: SRSF2 wt/wt) [%] | cell viability ([4]; SRSF2 genotype: P95H/wt) [%] | cell viability ([4]; SRSF2 genotype: wt/wt) [%] |
| --- | --- | --- | --- | --- | --- | --- | --- | --- |
| Cc1cncc(CN2CCC(=C3c4ccc(Cl)cc4CCc4cccnc43)CC2)c1 [Rupatadine Fumarate] | 77% and 89.3% | 76.5 | 62.6 | 54.1 | 61.4 | 64.4 | 38.6 | 46 |
| Nc1ncnc2c1ncn2C1OC(COP(=O)(O)OP(=O)(O)O)C(O)C1O (configuration not stated) | 111% and 110% | 107 | 91.2 | 90.7 | 101 | 95 | 96.3 | 99.9 |
| CC1=CCC(C(C)(C)O)CC1 (configuration not stated) | 102% and 104% | 103 | 101 | 105 | 96.1 | 103 | 103 | 103 |
| CN1CCC(CNc2ccc3ncc(-c4cccc(OC(F)(F)F)c4)n3n2)CC1 [SGI-1776 free base] | 1.35% and 1.49% | 2.08 | 0.84 | 2.75 | 0.45 | 0.48 | 0.42 | 0.66 |
| O=C(NOCC(O)CO)c1cc(Br)c(F)c(F)c1Nc1ccc(I)cc1F (configuration not stated) | 81.1% and 89.7% | 83.2 | 41.3 | 37.3 | 50.1 | 36.6 | 40.6 | 45 |
| COc1ccc(C[C@@H](C)NC[C@H](O)c2ccc(O)c(NC=O)c2)cc1 [Arformoterol Tartrate] | 97.2% and 91.1% | 98.8 | 85.2 | 106 | 86.5 | 90.9 | 109 | 103 |
| O=C(O)c1cc2cccc([N+](=O)[O-])c2[nH]1 | 103% and 105% | 103 | 98.9 | 107 | 106 | 101 | 111 | 111 |
| Nc1ccc(C(=O)O)c(O)c1 [Sodium 4-Aminosalicylate] | 89.6% and 88.1% | 81.3 | 85.7 | 92.5 | 88.7 | 88.1 | 86.3 | 97.5 |
| O=C(NS(=O)(=O)c1ccc(Br)s1)c1ccc(Cl)cc1Cl | 92.9% and 102% | 103 | 97 | 98.4 | 61.8 | 83.3 | 73.9 | 87.6 |
| CCN(CC)CCCC[C@H](NC(=O)[C@H](CC(C)C)NC(=O)[C@H](C)NC(=O)[C@H](Cc1ccccc1)NC(=O)c1ccc(C(C)(C)C)cc1)C(=O)N[C@@H](CO)C(=O)OC | 88.1% and 85% | 84.6 | 86.1 | 99 | 83.2 | 92 | 90.4 | 113 |
| COc1ccc(S(=O)(=O)N(C(C)=O)c2ccccc2/C=C/c2cc[n+]([O-])cc2)cc1 | 19.2% and 41.4% | 38.4 | 6.78 | 8.02 | 15.9 | 3.3 | 6.25 | 9.13 |
| O=C(Nc1ccc(Br)cc1)c1ccc(Br)c(S(=O)(=O)NCc2ccccc2)c1 | 83.5% and 88.7% | 86.8 | 88.5 | 93.7 | 96.9 | 96 | 76.2 | 76 |
| COc1cc2nc(N3CCCN(C)CC3)nc(NC3CCN(Cc4ccccc4)CC3)c2cc1OC | 6.31% and 1.97% | 3.98 | 0.75 | 0.69 | 0.24 | 0.26 | 0.23 | 0.28 |
| OC[C@H]1O[C@@H](O[C@@H]2OC=C[C@H]3[C@H](O)[C@@H]4O[C@]4(CO)[C@@H]23)[C@H](O)[C@@H](O)[C@@H]1O [Catalpol] | 106% and 108% | 104 | 103 | 115 | 99.9 | 105 | 96.7 | 106 |
| CCc1cccc(CC)c1NC(=O)N1Cc2[nH]nc(NC(=O)c3ccc(N4CCN(C)CC4)cc3)c2C1 | 29.9% and 41.4% | 25.5 | 69.2 | 70.3 | 19.8 | 13.4 | 12.8 | 23.3 |
| CO/N=C(\C(=O)N[C@@H]1C(=O)N2C(C(=O)O)=C(CSC(=O)c3ccco3)CS[C@H]12)c1csc(N)n1 [Ceftiofur hydrochloride] | 98.4% and 82.1% | 83.7 | 89.1 | 93.9 | 91.5 | 93.5 | 93.4 | 95.4 |
| O=C(c1ccc(/C=C/c2n[nH]c3ccccc23)cc1)N1CCNCC1 | 42.2% and 62.9% | 27.7 | 38.9 | 36.2 | 2.78 | 7.69 | 7.33 | 14.9 |
| CSc1cccc(Nc2ncc3cc(-c4c(Cl)cccc4Cl)c(=O)n(C)c3n2)c1 | 6.76% and 14.3% | 9.82 | 34.3 | 65.4 | 26.6 | 31.6 | 12.8 | 20.9 |
| Cc1cc(O)c2c(c1)C(=O)c1cccc(O)c1C2=O [Chrysophanic acid (Chrysophanol)] | 100% and 95.6% | 100 | 96.9 | 95.8 | 114 | 106 | 89.2 | 83 |
